The values that follow come from PubChem BioAssay AID2284360 (EPA ToxCast).

SMILES strings stand for the structures. Records with an inconclusive call do not appear. Calls of active or inactive are those of the source. Rule for the calls: active = hit-call score of the fitted dose curve at least 0.9, where 1 is the maximum; inconclusive = response in the unintended direction; inactive = score below 0.9.

The test is described as follows: ATG_M_19_EcoTox2: Attagene TRANS-FACTORIAL EcoTox-2 HepG2 Assay for M19 Transcription Factor (Internal Marker). Here is the method: ATG_EcoTox2 is a cell-based, multiplexed assay created by modifying the existing Attagene TRANS-FACTORIAL system to include a panel of nuclear receptors from some or all the following species: human (Homo sapiens), african clawed frog (Xenopus laevis), rainbow trout (Oncorhynchus mykiss), japanese medaka (Oryzias latipes), and zebrafish (Danio rerio). The ECOTOX2-FACTORIAL format uses HepG2, a human liver cell line, with measurements taken at 24 hours after chemical dosing in a 24-well plate. ATG_M_19_EcoTox2 is one of 29 assay components calculated in the ATG_EcoTox2 assay. It is designed to make measurements of mRNA induction, a form of inducible reporter, as detected with fluorescence intensity signals by Reverse transcription polymerase chain reaction (RT-PCR) and Capillary electrophoresis technology.The assay endpoint ATG_M_19_EcoTox2 was analyzed in the positive analysis fitting direction relative to DMSO as the negative control and baseline of activity. Using a type of inducible reporter, measures of mRNA for gain-of-signal activity can be used to understand the background control at the transcription factor-level as they relate to the gene. Furthermore, this assay endpoint can be referred to as a secondary readout, because this assay has produced multiple assay endpoints where this one serves a background control function. […]
Human liver HepG2 cells are transiently transfected with multiple reporter transcription units (MRTUs) in 6-well plates using FuGene 6 reagent (Roche; 3 ml FuGene/1 mg DNA). […] A major difference between the CIS and TRANS system is that in CIS activities of endogenous TFs are measured, whereas the TRANS assay evaluates changes in activities of exogenous, chimeric NR-Gal4 proteins. […] The fragments were purified using Qiaquick PCR columns (Qiagen), analyzed on an ABI 3130xL genetic analyzer (Applied Biosystems) with peak positions identified by using a set of X-rhodamine (ROX)-labeled MapMarker1000 molecular weight standards (BioVentures). […]
Consider `[Cl][Sn]([c]1ccccc1)([c]1ccccc1)[c]1ccccc1`, for which the outcome was inactive.
For `CCCCOCN(C(=O)CCl)c1c(CC)cccc1CC` the value was “inactive”.
Then `O=S(=O)(O)C(F)(F)C(F)(F)C(F)(F)C(F)(F)C(F)(F)C(F)(F)F`, with “inactive”.
